PubChem BioAssay (NCI)
Compounds without any hit were thinned out: in the full panel of roughly 83,000, 20% have a hit.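 Testing used 96-well plates and a 48-hour single-concentration exposure. Example: -40 means 40% of the starting cells died.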 A number with no mark means an inactive call. Calls of active or inactive are those of the source. How the source made its calls: active means growth percent below 10; inactive means the rest.

How the values were obtained:
Assay in all cases: NCI-60 one-dose screen, 48 h (100 = growth as untreated, 0 = no growth, -100 = all killed)
Conditions in all cases: 10 µM unless noted
[1] = tested on: NCI-H23 lung
[2] = tested on: NCI-H226 lung
[3] = tested on: NCI-H322M lung
[4] = tested on: HOP-62 NSCLC
[5] = tested on: NCI-H460 lung
[6] = tested on: A549/ATCC NSCLC
[7] = tested on: 786-0 renal
[8] = tested on: COLO 205 colon
[9] = tested on: DU-145 prostate
[10] = tested on: K-562 leukemia
[11] = tested on: MALME-3M melanoma
[12] = tested on: MDA-MB-231 breast
[13] = tested on: RXF 393 renal
[14] = tested on: SF-268 CNS
[15] = tested on: SF-295 CNS
[16] = tested on: SF-539 CNS
[17] = tested on: UACC-257 melanoma
[18] = tested on: M14 melanoma

Compound	growth [1]	growth [2]	growth [3]	growth [4]	growth [5]	growth [6]	growth [7]	growth [8]	growth [9]	growth [10]	growth [11]	growth [12]	growth [13]	growth [14]	growth [15]	growth [16]	growth [17]	growth [18]
COc1cccc(NC(=O)NCCNc2nccc(-c3c(-c4ccc(F)cc4)nc4sccn34)n2)c1	89.9%	85.9%	115%	99.4%	58.8%	54.4%	63%	69.3%	76.9%	71.4%	140%	79.4%	88.5%	84.2%	103%	102%	119%	92.6%
COC(=O)[C@@H]1[C@H](O)[C@H](C)[C@H](O)[C@H](C)/C=C\C=C(C)C(=O)Nc2c(C)c(OC(C)=O)c3c(c2O)C(=O)C(C)=C2OCOC(=C23)C(C)=C[C@@](C)(O)[C@H](O)[C@@H](C)[C@H]1OC(C)=O	109%	104%	121%	-100% (active)	110%	98.6%	111%	116%	144%	145%	131%	125%	106%	108%	118%	101%	106%	107%
O=P(OCCCl)(OCCCl)C(O)c1ccccc1Cl (centres undefined)	106%	100%	97%	96.2%	115%	111%	110%	101%	112%	96.6%	96.7%	108%	125%	103%	102%	98.1%	137%	105%
COc1ccc2c(c1)cn1c3ccc(O)cc3[nH]c(=O)c21	23.3%	45.9%	41.1%	25.8%	-52.4% (active)	26.8%	22.9%	4.21% (active)	15.4%	-5.1% (active)	62.5%	25.5%	-3.01% (active)	16.9%	22.5%	-4.58% (active)	51.4%	14.7%
CCOC1=C(Cl)C(=O)C(OCC)=C(Cl)C1=O	107%	103%	94.7%	97.6%	109%	108%	97.9%	104%	106%	82.5%	103%	103%	105%	107%	96.4%	101%	103%	110%
CCCCCCC(=O)C(C)C	107%	92.3%	96.5%	93.8%	113%	97.5%	94.5%	112%	106%	94.9%	89.2%	111%	101%	105%	101%	104%	92.8%	97.2%
O=C1CCNC1	111%	103%	96.5%	108%	109%	101%	96.1%	112%	103%	108%	108%	101%	105%	111%	108%	102%	95.8%	105%
CCOC(=O)c1sc(NS(=O)(=O)c2ccccc2)nc1C	109%	106%	122%	-99.5% (active)	109%	103%	89.4%	120%	145%	144%	120%	107%	114%	114%	133%	101%	110%	107%
